# Experimental data reported in PMC5700166.
# Legend:
# Test in all cases: protein-binding microarray (PBM); PBM: ~300 nM protein, 6 mM HEPES pH 7.8, 80 mM KCl, 0.5 mM EDTA, 0.5 mM EGTA, 6% glycerol, 35 ng/ul poly-dIdC, 1% milk, 1 h, room temperature; Ap Aiptasia and Nv Nematostella (sea anemones) / Co Capsaspora / Aq Amphimedon (sponge) / Dm Drosophila / Hu human; RHD is the Rel homology domain; high values mean tight binding
# Settings in all cases: dsDNA, one strand shown
# GST-Ap-NF-kB RHD = target: T1, GST-Ap-NF-kB RHD (Exaiptasia pallida (Aiptasia), UniProt A0A913YAJ5 2-422)
# T1 sequence: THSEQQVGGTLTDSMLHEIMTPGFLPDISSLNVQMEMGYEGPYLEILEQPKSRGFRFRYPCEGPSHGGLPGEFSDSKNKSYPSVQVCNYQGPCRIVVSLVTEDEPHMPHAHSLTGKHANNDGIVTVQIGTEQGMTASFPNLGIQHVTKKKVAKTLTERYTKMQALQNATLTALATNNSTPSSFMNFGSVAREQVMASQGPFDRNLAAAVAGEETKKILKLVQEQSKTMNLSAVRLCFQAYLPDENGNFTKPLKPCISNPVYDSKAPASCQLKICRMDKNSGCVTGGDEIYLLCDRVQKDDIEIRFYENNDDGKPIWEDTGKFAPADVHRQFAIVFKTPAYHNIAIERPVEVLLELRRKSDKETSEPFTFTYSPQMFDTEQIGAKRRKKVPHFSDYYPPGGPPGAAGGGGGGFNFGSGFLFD
# [1] = target: T2, GST-Nv-NF-kB (Cys allele) (Nematostella vectensis, UniProt E5G601 2-411)
# T2 sequence: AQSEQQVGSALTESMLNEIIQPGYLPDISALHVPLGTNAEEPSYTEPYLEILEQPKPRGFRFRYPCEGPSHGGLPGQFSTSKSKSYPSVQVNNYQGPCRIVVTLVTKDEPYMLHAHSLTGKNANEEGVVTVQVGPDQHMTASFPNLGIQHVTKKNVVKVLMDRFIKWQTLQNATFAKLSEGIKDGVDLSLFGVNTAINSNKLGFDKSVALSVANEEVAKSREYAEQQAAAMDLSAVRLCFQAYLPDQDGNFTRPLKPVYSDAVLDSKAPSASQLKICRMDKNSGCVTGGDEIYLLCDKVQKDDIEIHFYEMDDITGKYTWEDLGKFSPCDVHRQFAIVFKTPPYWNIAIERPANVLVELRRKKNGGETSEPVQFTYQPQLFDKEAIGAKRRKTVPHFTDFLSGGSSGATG
# GST-Dm-Relish = target: T3, GST-Dm-Relish (Drosophila melanogaster, UniProt Q94527 99-473)
# T3 sequence: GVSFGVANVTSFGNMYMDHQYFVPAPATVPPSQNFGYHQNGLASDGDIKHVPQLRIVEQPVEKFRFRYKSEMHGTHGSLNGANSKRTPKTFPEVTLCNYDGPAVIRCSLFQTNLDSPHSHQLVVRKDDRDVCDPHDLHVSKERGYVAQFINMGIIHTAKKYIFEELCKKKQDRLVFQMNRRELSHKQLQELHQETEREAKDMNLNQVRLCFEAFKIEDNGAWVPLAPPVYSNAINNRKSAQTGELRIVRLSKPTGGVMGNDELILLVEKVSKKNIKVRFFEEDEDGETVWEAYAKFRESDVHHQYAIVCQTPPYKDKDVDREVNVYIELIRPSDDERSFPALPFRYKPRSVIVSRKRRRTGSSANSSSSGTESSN
# GST-Aq-NF-kB = target: T4, GST-Aq-NF-kB (Amphimedon queenslandica, UniProt A9Y5G7 2-389)
# T4 sequence: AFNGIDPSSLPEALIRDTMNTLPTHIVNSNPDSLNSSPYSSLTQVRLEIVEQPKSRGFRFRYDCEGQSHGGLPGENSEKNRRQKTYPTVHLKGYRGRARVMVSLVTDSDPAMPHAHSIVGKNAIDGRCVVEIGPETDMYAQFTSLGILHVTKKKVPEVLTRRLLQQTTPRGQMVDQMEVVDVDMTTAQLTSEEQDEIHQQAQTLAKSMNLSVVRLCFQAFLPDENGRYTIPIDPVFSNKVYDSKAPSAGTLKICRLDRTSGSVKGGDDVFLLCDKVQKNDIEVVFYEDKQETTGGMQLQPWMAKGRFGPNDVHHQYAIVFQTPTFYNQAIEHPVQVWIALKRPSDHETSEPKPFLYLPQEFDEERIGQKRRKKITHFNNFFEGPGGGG
Sequence,binding signal (GST-Ap-NF-kB RHD) [z-score],binding signal [1] [z-score],binding signal (GST-Dm-Relish) [z-score],binding signal (GST-Aq-NF-kB) [z-score]
CCGATTAACATCAGGGATTTACCTGATGTTAATCGGGTCTTGATTCGCTTGACGCTGCTG,4.76,5.65,9.23,6.8
CCGATTAACATCAGGGCATTACCTGATGTTAATCGGGTCTTGATTCGCTTGACGCTGCTG,1.29,1.87,3.33,4.51
CCGATTAACATCAAAATTCCACCTGATGTTAATCGGGTCTTGATTCGCTTGACGCTGCTG,1.5,2.45,1.96,2.25
CCGATTAACATCAAGGTAATTCCTGATGTTAATCGGGTCTTGATTCGCTTGACGCTGCTG,1.69,2.09,4.8,3.37
CCGATTAACATCAGAAAATTACCTGATGTTAATCGGGTCTTGATTCGCTTGACGCTGCTG,2.06,3.89,4.45,3.25
CCGATTAACATCAAAATTTCACCTGATGTTAATCGGGTCTTGATTCGCTTGACGCTGCTG,1.14,2.14,2.34,1.7
CCGATTAACATCAAGGGCATTCCTGATGTTAATCGGGTCTTGATTCGCTTGACGCTGCTG,1.84,1,2.4,3.02
CCGATTAACATCACGGAAGTCCCTGATGTTAATCGGGTCTTGATTCGCTTGACGCTGCTG,5.31,5.39,6.53,5.41
CCGATTAACATCAGGCAAGTCCCTGATGTTAATCGGGTCTTGATTCGCTTGACGCTGCTG,3.63,3.87,2.41,5.74
CCGATTAACATCAGGGCTTTACCTGATGTTAATCGGGTCTTGATTCGCTTGACGCTGCTG,1.07,2.29,5.69,3.97
CCGATTAACATCAGGCAAATCCCTGATGTTAATCGGGTCTTGATTCGCTTGACGCTGCTG,1.95,2.27,1.36,4.16
CCGATTAACATCAGGGATTCCACTGATGTTAATCGGGTCTTGATTCGCTTGACGCTGCTG,2.72,1.75,6.88,4.11
CCGATTAACATCAGAAAATGCCCTGATGTTAATCGGGTCTTGATTCGCTTGACGCTGCTG,1.93,2.33,2.42,3.47
CCGATTAACATCAGGGATCTACCTGATGTTAATCGGGTCTTGATTCGCTTGACGCTGCTG,3.06,2.58,7.65,4.74
CCGATTAACATCACGGTACTTCCTGATGTTAATCGGGTCTTGATTCGCTTGACGCTGCTG,2.38,2.66,7.59,2.93
CCGATTAACATCAGGAATCCCACTGATGTTAATCGGGTCTTGATTCGCTTGACGCTGCTG,1.73,1.37,8.1,1.75
CCGATTAACATCAGGGCAAACCCTGATGTTAATCGGGTCTTGATTCGCTTGACGCTGCTG,1.34,1.88,1.14,4.6
CCGATTAACATCAGGGTTTTCCATGATGTTAATCGGGTCTTGATTCGCTTGACGCTGCTG,2.55,2.18,5.27,4.33
CCGATTAACATCATTAGGGTATTTGATGTTAATCGGGTCTTGATTCGCTTGACGCTGCTG,2.55,3.98,1.47,3.54
CCGATTAACATCACGGAATTACCTGATGTTAATCGGGTCTTGATTCGCTTGACGCTGCTG,1.02,1.63,3.44,3.88
CCGATTAACATCACGGGTTTTTCTGATGTTAATCGGGTCTTGATTCGCTTGACGCTGCTG,3.7,3.76,5.07,4.7
CCGATTAACATCAGGGACCTCCCTGATGTTAATCGGGTCTTGATTCGCTTGACGCTGCTG,5.47,4.78,6.16,7.04
CCGATTAACATCAGGAATCACCCTGATGTTAATCGGGTCTTGATTCGCTTGACGCTGCTG,2.46,2.05,7.17,4.82
CCGATTAACATCAAGGGTTTTCCTGATGTTAATCGGGTCTTGATTCGCTTGACGCTGCTG,3.57,3.39,4.7,5.2
CCGATTAACATCAGGAAACTACCTGATGTTAATCGGGTCTTGATTCGCTTGACGCTGCTG,1.63,2.51,4.48,4.72
CCGATTAACATCAAAAAAGACCCTGATGTTAATCGGGTCTTGATTCGCTTGACGCTGCTG,2.93,5.44,6.91,6.04
CCGATTAACATCAAGAAATTACCTGATGTTAATCGGGTCTTGATTCGCTTGACGCTGCTG,1.26,2.74,3.19,2.27
CCGATTAACATCAGGGAGCTACCTGATGTTAATCGGGTCTTGATTCGCTTGACGCTGCTG,2.89,1.88,1.02,3.21

Sequence,binding signal (GST-Ap-NF-kB RHD) [z-score],binding signal [1] [z-score],binding signal (GST-Dm-Relish) [z-score],binding signal (GST-Aq-NF-kB) [z-score]
CCGATTAACATCAGGGCATACCCTGATGTTAATCGGGTCTTGATTCGCTTGACGCTGCTG,2.36,3.25,3.77,5.87
CCGATTAACATCAGGACAGTCCCTGATGTTAATCGGGTCTTGATTCGCTTGACGCTGCTG,4.92,5.23,3.04,7.13
CCGATTAACATCAGGAATTACCATGATGTTAATCGGGTCTTGATTCGCTTGACGCTGCTG,1.03,1.38,4.62,3
CCGATTAACATCAGGGACTTACCTGATGTTAATCGGGTCTTGATTCGCTTGACGCTGCTG,5.1,7,7.96,8.29
CCGATTAACATCAGGAATCCCTATGATGTTAATCGGGTCTTGATTCGCTTGACGCTGCTG,2.79,2.15,6.17,2.57
CCGATTAACATCAGGGACTCACCTGATGTTAATCGGGTCTTGATTCGCTTGACGCTGCTG,3.77,3.19,7.74,4.68
CCGATTAACATCAGGAAGGCCCCTGATGTTAATCGGGTCTTGATTCGCTTGACGCTGCTG,2.9,2.69,4.9,5.3
CCGATTAACATCAATGGGTTTTCTGATGTTAATCGGGTCTTGATTCGCTTGACGCTGCTG,1.73,1.21,2.88,1.85
CCGATTAACATCAGGAATGTCCCTGATGTTAATCGGGTCTTGATTCGCTTGACGCTGCTG,3.06,5.35,3.4,6.41
CCGATTAACATCAAGGGAAGCCCTGATGTTAATCGGGTCTTGATTCGCTTGACGCTGCTG,2.12,1.83,7.5,3.99
CCGATTAACATCAGGGAGAGCCCTGATGTTAATCGGGTCTTGATTCGCTTGACGCTGCTG,3.06,3.59,1.82,6.26
CCGATTAACATCAGGGAAGCACCTGATGTTAATCGGGTCTTGATTCGCTTGACGCTGCTG,4.67,5.46,9.38,6.3
CCGATTAACATCAGGAGATACCCTGATGTTAATCGGGTCTTGATTCGCTTGACGCTGCTG,3.04,3.44,3.18,6.4
CCGATTAACATCAGGGACAGCCCTGATGTTAATCGGGTCTTGATTCGCTTGACGCTGCTG,3.43,4.69,2.23,6.35
CCGATTAACATCAGAGAAACCCCTGATGTTAATCGGGTCTTGATTCGCTTGACGCTGCTG,5.16,4.86,5.69,5.18
CCGATTAACATCAGGTAATTCCATGATGTTAATCGGGTCTTGATTCGCTTGACGCTGCTG,1.26,1.89,4.41,3.06
CCGATTAACATCAGGAAAACACCTGATGTTAATCGGGTCTTGATTCGCTTGACGCTGCTG,2.56,3.6,3.1,5.13
CCGATTAACATCAAGGGCTTCCCTGATGTTAATCGGGTCTTGATTCGCTTGACGCTGCTG,1.53,1.82,7.18,3.85
CCGATTAACATCAGGAGTTTACCTGATGTTAATCGGGTCTTGATTCGCTTGACGCTGCTG,1.12,1.18,3.24,2.87
CCGATTAACATCACGGAAAACCCTGATGTTAATCGGGTCTTGATTCGCTTGACGCTGCTG,2.23,2.07,3.69,4.81
CCGATTAACATCAGGTAATCACCTGATGTTAATCGGGTCTTGATTCGCTTGACGCTGCTG,1.18,2.2,5.6,4.04
CCGATTAACATCAAGGGGGTCCCTGATGTTAATCGGGTCTTGATTCGCTTGACGCTGCTG,5.89,3.29,7.16,4.47
CCGATTAACATCAGGGATATCCATGATGTTAATCGGGTCTTGATTCGCTTGACGCTGCTG,1.84,1.09,2.52,2.44
CCGATTAACATCAGGACTATCCCTGATGTTAATCGGGTCTTGATTCGCTTGACGCTGCTG,1.82,2.61,1.48,5.97
CCGATTAACATCACGGCAATCCCTGATGTTAATCGGGTCTTGATTCGCTTGACGCTGCTG,1.5,1.21,2.64,2.66
CCGATTAACATCAGGTAATCCCATGATGTTAATCGGGTCTTGATTCGCTTGACGCTGCTG,2.95,1.6,6.13,3.49
CCGATTAACATCAAAAAAATACCTGATGTTAATCGGGTCTTGATTCGCTTGACGCTGCTG,1.95,2.83,5.83,3.53
